Data taken from the antibiotic and cytotoxicity screens of Wong et al. (2023).
Among all 39,000 compounds or so, about 500 (1.3%) were called active. For the sample, actives were picked, then their nearest neighbours and some compounds at random.

What follows are molecules tested on S. aureus RN4220 (assay: growth inhibition call (relative growth <= 0.2)). Conditions: 50 µM.

Compound	growth inhibition call
Cn1c(=O)c2cn3ncccc3c2n(C)c1=O	inactive
Cc1noc(C[C@@H]2C[C@@H]3CN(S(C)(=O)=O)C[C@@H]3O2)n1	inactive
Clc1ccc(C(Cn2ccnc2)OCc2ccsc2Cl)c(Cl)c1 (stereo unspecified)	active
Cc1ccc(S(=O)(=O)Nc2ccc3c(c2)CC(=O)N([C@@H](C)CO)C[C@H](C)[C@H](CN(C)S(=O)(=O)c2c(C)noc2C)O3)cc1	inactive
O=C1CCC(c2ccc(O)cc2)CC1	inactive
C[C@H](CO)N1C[C@H](C)[C@H](CN(C)S(C)(=O)=O)Oc2ncc(C#CCN(C)C)cc2C1=O	inactive
O=C1NCC(=O)N2[C@@H]1C[C@@H](C(=O)O)[C@H]2c1ccc(O)cc1	inactive
Cc1cccc2c3c(ccc12)C1=C(C(=O)C3=O)C(C)CO1 (stereo unspecified)	active
O=C(C[C@@H]1CC[C@H]2[C@@H](COC[C@H](O)CN2C(=O)Nc2ccc(C(F)(F)F)cc2)O1)NCCc1ccncc1	active
C[C@@H]1CN([C@H](C)CO)C(=O)c2cccc(NS(C)(=O)=O)c2O[C@@H]1CN(C)C(=O)Nc1ccc(C(F)(F)F)cc1	active
COc1ccc(CN(C)C[C@H]2Oc3c(NS(=O)(=O)c4cn(C)cn4)cccc3C(=O)N([C@@H](C)CO)C[C@@H]2C)cc1	inactive
CN(C)CC#Cc1ccc([C@H]2[C@@H](CO)N3C(=O)CN(C(=O)c4cccnc4)C[C@H]23)cc1	inactive
O=C(C[C@@H]1CC[C@H](NC(=O)CN2CCOCC2)[C@@H](CO)O1)NCCc1ccccc1	inactive
COc1ccc(NC(=O)Nc2ccc3c(c2)C(=O)N([C@@H](C)CO)C[C@H](C)[C@@H](CN(C)S(=O)(=O)c2ccc(Cl)cc2)OCCCC[C@H](C)O3)cc1	inactive
O=C(N/N=C/c1ccc(CO)o1)c1ccccn1	inactive
C[C@H]1CN([C@@H](C)CO)C(=O)Cc2cc(NC(=O)CCCCCC(=O)Nc3ccccc3N)ccc2O[C@@H]1CN(C)C(=O)Nc1ccc(C(F)(F)F)cc1	inactive
CN(C(=O)CN(CCO)CC(=O)N(C)C(C)(C)Cc1ccccc1)C(C)(C)Cc1ccccc1	active
COc1ccc([Si](C)(C)[C@H]2[C@H](CC(=O)N3CCC[C@H]3CO)O[C@@]3(C(=O)N(Cc4ccc(N5CCCCC5=O)cc4)c4ccccc43)[C@@H]2C)cc1	inactive
C[C@@H]1CN([C@@H](C)CO)C(=O)c2cc(NC(=O)Nc3cccc4ccccc34)ccc2O[C@@H]1CN(C)Cc1ccc(C(F)(F)F)cc1	inactive
Cc1noc(C)c1NC(=O)Nc1ccc2c(c1)C(=O)N([C@@H](C)CO)C[C@@H](C)[C@@H](CN(C)C(=O)Nc1ccccc1)OCCCC[C@@H](C)O2	inactive
C[C@H](CO)N1C[C@H](C)[C@@H](CN(C)Cc2ccc(-c3ccccc3)cc2)Oc2c(NC(=O)Nc3ccc(C(F)(F)F)cc3)cccc2C1=O	inactive

Compound	growth inhibition call
O=C(C[C@@H]1CC[C@@H]2[C@H](COC[C@H](O)CN2C(=O)Nc2cccc(Cl)c2)O1)NCc1ccccc1F	inactive
CCN(CC)c1ccc(N2CC=C[C@@]34O[C@@H]5C=CCCOC(=O)[C@@H]5[C@H]3C(=O)N([C@@H](C)CO)[C@@H]4C2=O)cc1	inactive
Cc1noc(C)c1NC(=O)N(C)C[C@@H]1Oc2ccc(NS(=O)(=O)c3cn(C)cn3)cc2CC(=O)N([C@H](C)CO)C[C@H]1C	inactive
Cc1ccc(S(=O)(=O)N(C)C[C@H]2Oc3c(NC(=O)Nc4ccc(C(F)(F)F)cc4)cccc3C(=O)N([C@H](C)CO)C[C@H]2C)cc1	inactive
COc1ccc(S(=O)(=O)N[C@H]2CC[C@H](CCNC(=O)CN3CCOCC3)O[C@@H]2CO)cc1	inactive
C[C@H]1CN([C@@H](C)CO)C(=O)Cc2cc(NC(=O)Nc3cccc4ccccc34)ccc2O[C@H]1CN(C)Cc1ccc(Oc2ccccc2)cc1	inactive
C[C@@H]1CN([C@H](C)CO)C(=O)c2cccc(NC(=O)CCCCCC(=O)Nc3ccccc3N)c2O[C@@H]1CN(C)Cc1ccc(-c2ccccc2)cc1	inactive
C=CC1=C(C(=O)O)N2C(=O)[C@@H](NC(=O)/C(=N\O)c3csc(N)n3)[C@H]2SC1	active
Cc1cc(C(=O)Nc2cccc3c2O[C@@H](CN(C)C(=O)Nc2c(C)noc2C)[C@H](C)CN([C@H](C)CO)C3=O)n(C)n1	inactive
CCN1CCN(C(=O)NC(C(=O)NC2C(=O)N3C2SC(C)(C)C3C(=O)[O-])c2ccccc2)C(=O)C1=O.[Na+] (stereo unspecified)	active
Cc1ccc(S(=O)(=O)N(C)C[C@@H]2Oc3ccc(N(C)C)cc3CC(=O)N([C@@H](C)CO)C[C@@H]2C)cc1	inactive
Cc1ccc(S(=O)(=O)N[C@@H]2CC[C@H](CCNC(=O)CN3CCOCC3)O[C@@H]2CO)cc1	inactive
CO[C@H](CN(C)C(=O)Nc1ccc(C(F)(F)F)cc1)[C@H](C)CN(Cc1ccccc1Cl)[C@@H](C)CO	inactive
C=CCc1ccc(O[C@@H]2O[C@H](CO[C@@H]3O[C@@H](C)[C@H](O)[C@@H](O)[C@H]3O)[C@@H](O)[C@H](O)[C@H]2O)c(O)c1	inactive
C[C@@H]1CN([C@H](C)CO)C(=O)c2cccc(NC(=O)c3nc4ccccc4s3)c2O[C@@H]1CN(C)Cc1ccc(Cl)c(Cl)c1	inactive
CO[C@@H](CN(C)C(=O)C1CCOCC1)[C@@H](C)CN(C(=O)Nc1ccc(C(F)(F)F)cc1)[C@@H](C)CO	inactive
Cn1cnc(S(=O)(=O)N[C@H]2C=C[C@@H](CC(=O)NCC3CC3)O[C@H]2CO)c1	inactive
O=C(C[C@@H]1CC[C@H]2[C@@H](COC[C@@H](O)CN2C(=O)Nc2cccc(Cl)c2)O1)NCc1ccccc1F	inactive
C[C@@H]1CCCCO[C@@H](CN(C)S(=O)(=O)c2cccs2)[C@H](C)CN([C@H](C)CO)C(=O)c2cc(NC(=O)c3ccccc3)ccc2O1	inactive
C[C@@H]1CN([C@H](C)CO)C(=O)c2c(c3ccccc3n2C)-c2ccccc2CO[C@@H]1CN(C)Cc1ccccc1	inactive
COC(=O)[C@H]1c2cc3c(c(O)c2[C@@H](O[C@@H]2O[C@H](C)[C@H](OC)[C@](C)(OC)[C@@H]2OC)C[C@@]1(C)O)C(=O)c1c(O)cc2c(c1C3=O)O[C@H]1O[C@@]2(C)[C@@H](O)[C@H](N(C)C)[C@@H]1O	active

Compound	growth inhibition call
CC=Cc1ccc2n(c1=O)C[C@@H]1[C@@H](CO)[C@H](C(=O)NC3CCC3)N(S(C)(=O)=O)[C@H]21	inactive
CCCCc1nc(-c2ccc(OCCCN(CC)CC)cc2)cn1-c1ccc(Oc2ccc(Cl)cc2)cc1	active
C=C1C[C@]23CC[C@@H]4[C@@](C)(CCC[C@@]4(C)C(=O)O)[C@H]2CC[C@H]1C3	active
C[C@H]1CCCCO[C@H](CN(C)C)[C@@H](C)CN([C@@H](C)CO)C(=O)c2cc(NC(=O)CCCN(C)C)ccc2O1	inactive
NCc1cc2ccccc2s1	inactive
CO[C@H](CN(C)S(=O)(=O)c1cn(C)cn1)[C@@H](C)CN(C(=O)Nc1ccc(C(F)(F)F)cc1)[C@@H](C)CO	active
C[C@@H]1CCCCO[C@H](CN(C)C(=O)CCCN(C)C)[C@H](C)CN([C@@H](C)CO)C(=O)c2cc(NC(=O)Nc3cccc4ccccc34)ccc2O1	inactive
COc1ccc2c3c(n(c2c1)C)[C@@H](CO)N(Cc1ccccc1F)C[C@]13CN(C1)C(=O)C1CCOCC1	inactive
C[C@H]1CN([C@@H](C)CO)C(=O)CCCn2nncc2CO[C@H]1CN(C)C(=O)Nc1ccc(C(F)(F)F)cc1	active
O=c1cc(-c2ccccc2O)oc2cc(O)ccc12	inactive
C[C@@H]1CN([C@@H](C)CO)C(=O)c2cc(NC(=O)c3ccccc3)ccc2O[C@@H](C)CCCCO[C@@H]1CN(C)Cc1ccc(C(F)(F)F)cc1	inactive
CN1C[C@H](C(N)=O)CC1=O	inactive
C=CC1=C(C(=O)O)N2C(=O)[C@@H](NC(=O)/C(=N/O)c3csc(N)n3)[C@H]2SC1	active
Cc1ccc(S(=O)(=O)N(C)C[C@@H]2Oc3ccc(NC(=O)CCN4CCOCC4)cc3CC(=O)N([C@@H](C)CO)C[C@@H]2C)cc1	inactive
C[C@@H]1CN([C@H](C)CO)C(=O)c2cccc(NC(=O)c3cnccn3)c2O[C@@H]1CN(C)S(=O)(=O)c1ccc(F)cc1	inactive
C[C@@H]1CN([C@H](C)CO)C(=O)c2cc(NS(=O)(=O)c3ccccc3)ccc2O[C@@H](C)CCCCO[C@@H]1CN(C)C(=O)c1ccccc1	inactive
Cc1cc(C(=O)Nc2cccc3c2O[C@H](CN(C)C(=O)Nc2ccccc2)[C@@H](C)CN([C@H](C)CO)C3=O)n(C)n1	inactive
C[C@@H]1CN([C@@H](C)CO)C(=O)c2cc(NC(=O)Nc3ccc(C(F)(F)F)cc3)ccc2O[C@@H](C)CCCCO[C@H]1CN(C)C(=O)C1CCCCC1	inactive
C[C@@H]1CN([C@@H](C)CO)C(=O)c2cccc(NS(C)(=O)=O)c2O[C@@H]1CN(C)C(=O)Nc1ccc(C(F)(F)F)cc1	active
C[C@@H]1CCCCO[C@@H](CN(C)S(=O)(=O)c2ccccc2)[C@@H](C)CN([C@H](C)CO)C(=O)c2cc(NS(=O)(=O)c3ccc(Cl)cc3)ccc2O1	inactive
